In PubChem BioAssay (Tox21):
Several values for one entry are separate records, joined by “and”; a condition that tells them apart may be missing. Equal entries are not always repeated. Results filed as inconclusive are left out. Some structures have more than one record in an assay (separate samples or runs), and their calls can disagree. Activity calls are given as the source filed them. Unless noted, the call rests on the fitted dose curve; in most records, active means well fitted curve in the direction sought with a large enough effect in the repeat runs; inconclusive means weak or mixed curves; inactive means no such curve, though single readings can be large; an effect the other way counts as inactive or inconclusive.

Tests used:
[1] = qHTS assay to identify small molecule antagonists of the estrogen related receptor (ERR) signaling pathway from Tox21 library - cell viability counter screen (AID 1224834); further: nearly all actives have a fitted effect of over 30% in size; further: potency means the concentration at half of the fitted maximal effect
In short: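 ERR reporter cells, 2,000 per well, rested 6 h, then exposed to compound in DMSO for 17.5 hours at 37 C. Viability read as fluorescence after 30 min with CellTiter-Fluor.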

[2] = target: Luciferin 4-monooxygenase (Photinus pyralis) (UniProt P08659); test: qHTS assay to identify small molecule inhibitors of firefly luciferase (AID 1224835); further: nearly all actives have a fitted effect of over 25% in size
Chain of Luciferin 4-monooxygenase (Photinus pyralis) (P08659 whole entry, looked up): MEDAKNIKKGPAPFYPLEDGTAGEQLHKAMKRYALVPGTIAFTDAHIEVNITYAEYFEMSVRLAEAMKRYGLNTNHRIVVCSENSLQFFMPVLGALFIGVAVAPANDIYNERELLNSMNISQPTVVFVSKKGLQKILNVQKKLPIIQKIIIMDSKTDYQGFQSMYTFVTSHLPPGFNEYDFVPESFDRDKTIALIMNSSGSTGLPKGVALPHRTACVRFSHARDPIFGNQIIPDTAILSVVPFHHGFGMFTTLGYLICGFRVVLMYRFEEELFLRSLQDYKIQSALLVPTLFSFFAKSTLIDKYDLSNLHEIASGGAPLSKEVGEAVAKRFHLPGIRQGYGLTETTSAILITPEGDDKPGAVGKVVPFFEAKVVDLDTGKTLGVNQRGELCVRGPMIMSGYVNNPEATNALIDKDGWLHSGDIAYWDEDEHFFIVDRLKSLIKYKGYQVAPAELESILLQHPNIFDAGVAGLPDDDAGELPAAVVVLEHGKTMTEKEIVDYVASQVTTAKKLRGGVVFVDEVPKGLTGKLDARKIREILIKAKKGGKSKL
In short: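 Quantitative HTS format; KM concentrations of both substrates. Purified P. pyralis FLuc activity quantified from luminescence images.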

[3] = qHTS assay to identify small molecule agonists of the constitutive androstane receptor (CAR) signaling pathway - cell viability counter screen (AID 1224836); further: nearly all actives have a fitted effect of over 45% in size
In short: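 Multiplexed viability check: HepG2-CYP2B6-hCAR cells, 15-point compound dosing, 0.75 uM PK11195 final, 23 h at 37 C, CellTiter-Fluor fluorescence.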

[4] = qHTS assay to identify small molecule antagonists of the constitutive androstane receptor (CAR) signaling pathway - cell viability counter screen (AID 1224837); further: nearly all actives have a fitted effect of over 45% in size
In short: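 HepG2 cells stably carrying hCAR and CYP2B6-2.2kb reporter, stimulated with 50 nM CITCO and compounds at 15 concentrations for 23 h at 37 C. Viability measured by CellTiter-Fluor fluorescence.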

[5] = target: Nuclear receptor subfamily 1 group I member 3 (Homo sapiens) (UniProt Q14994); test: qHTS assay to identify small molecule antagonists of the constitutive androstane receptor (CAR) signaling pathway (AID 1224838); further: nearly all actives have a fitted effect of over 40% in size
Chain of Nuclear receptor subfamily 1 group I member 3 (Homo sapiens) (Q14994 whole entry, looked up): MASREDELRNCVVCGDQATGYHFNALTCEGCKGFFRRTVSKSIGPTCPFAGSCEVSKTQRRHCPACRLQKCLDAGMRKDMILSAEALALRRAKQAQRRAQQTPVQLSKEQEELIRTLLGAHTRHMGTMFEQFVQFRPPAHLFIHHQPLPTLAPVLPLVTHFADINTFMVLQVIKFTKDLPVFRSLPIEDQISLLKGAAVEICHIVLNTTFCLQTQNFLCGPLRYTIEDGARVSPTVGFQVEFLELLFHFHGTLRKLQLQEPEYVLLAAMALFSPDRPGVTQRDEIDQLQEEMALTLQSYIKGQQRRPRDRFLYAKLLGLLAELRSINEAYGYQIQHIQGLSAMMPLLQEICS
In short: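 HepG2 cells stably carrying hCAR and a CYP2B6-2.2kb luciferase reporter, seeded 4 hrs before compound (15 concentrations). Stimulated with 50 nM CITCO for 24 hr at 37 C. ONE-Glo luminescence read after 30 min at room temperature.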

[6] = target: Nuclear receptor subfamily 1 group I member 3 (Homo sapiens) (UniProt Q14994); test: qHTS assay to identify small molecule agonists of the constitutive androstane receptor (CAR) signaling pathway (AID 1224839); further: nearly all actives have a fitted effect of over 15% in size
In short: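 Using human hepatoma HepG2 cells engineered with hCAR and a CYP2B6-2.2kb reporter, 15-concentration compound series were incubated 24 h alongside PK11195 at 0.75 uM final, with luminescence quantified afterwards.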

[7] = qHTS assay to identify small molecule antagonists of the estrogen related receptor signaling pathway with the pleiotropic PPARgamma coactivator (PGC) from Tox21 10K library - cell viability counter screen (AID 1224840; active means well fitted cell-killing curve with a large enough effect in the repeat runs, not every such curve was filed as active; further: nearly all actives have a fitted effect of over 40% in size)
In short: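 PGC/ERR cells (2,000/well) plated 6 h, then compound-treated for 17.5 h at 37 C. Viability measured by CellTiter-Fluor fluorescence after 30 min at 37 C, multiplexed with the pathway assay.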

[8] = target: Thyrotropin receptor (Homo sapiens) (UniProt P16473); test: qHTS assay to identify small molecule agonists of the thyroid stimulating hormone receptor (TSHR) signaling pathway (AID 1224843; calls by dose curve; further: nearly all actives have a fitted effect of over 45% in size)
Chain of Thyrotropin receptor (Homo sapiens) (P16473 whole entry, looked up): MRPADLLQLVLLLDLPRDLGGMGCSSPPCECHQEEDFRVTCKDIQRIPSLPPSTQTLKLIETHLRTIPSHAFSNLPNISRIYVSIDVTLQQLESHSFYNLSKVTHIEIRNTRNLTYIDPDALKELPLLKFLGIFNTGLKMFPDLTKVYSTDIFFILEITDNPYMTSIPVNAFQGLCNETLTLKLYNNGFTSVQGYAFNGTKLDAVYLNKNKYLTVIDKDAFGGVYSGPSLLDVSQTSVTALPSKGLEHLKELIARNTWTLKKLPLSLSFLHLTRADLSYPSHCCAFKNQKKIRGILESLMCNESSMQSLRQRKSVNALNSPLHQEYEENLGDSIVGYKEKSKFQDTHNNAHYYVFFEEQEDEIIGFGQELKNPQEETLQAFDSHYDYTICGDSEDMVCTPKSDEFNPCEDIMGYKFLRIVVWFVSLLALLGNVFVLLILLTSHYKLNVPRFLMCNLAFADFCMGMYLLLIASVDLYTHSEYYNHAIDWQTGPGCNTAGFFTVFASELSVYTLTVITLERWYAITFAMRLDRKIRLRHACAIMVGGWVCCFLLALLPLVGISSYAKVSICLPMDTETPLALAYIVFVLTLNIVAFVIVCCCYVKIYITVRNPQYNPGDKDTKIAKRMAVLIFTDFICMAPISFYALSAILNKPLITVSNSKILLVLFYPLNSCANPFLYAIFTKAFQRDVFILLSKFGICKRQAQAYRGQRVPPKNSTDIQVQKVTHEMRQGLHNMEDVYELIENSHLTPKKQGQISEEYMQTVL
In short: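 Cell line HEK293 with TSHR; density 800/well. Exposure 30 min RT. Readout HTRF cAMP (cAMP-d2/anti-cAMP-cryptate), 1 h RT before reading.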

[9] = qHTS assay to identify small molecule agonists of the hypoxia (HIF-1) signaling pathway - cell viability counter screen (AID 1224844; calls by dose curve; further: nearly all actives have a fitted effect of over 50% in size; further: potency means the concentration at half of the fitted maximal effect)
In short: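 HRE-bla ME-180 cells, 2,000/well in 0.5% dialyzed FBS medium, treated 17 h at 37C with compounds. Viability read in the same wells as the bla reporter, by CellTiter-Glo luminescence after 30 min at room temperature.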

[10] = qHTS assay to identify small molecule agonists of H2AX (AID 1224845; active means well fitted activation curve with a large enough effect in the signal ratio in the repeat runs, not every such curve was filed as active; the % refers to the signal ratio)
In short: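 Wild-type CHO-K1 cells plated overnight, then exposed 3 hr at 37C to compounds at 15 concentrations (0.76% DMSO). Lysed, then HTRF anti-pH2AX(S139)-cryptate/anti-H2AX-d2 detection after 24 hr at room temperature; emissions 665 and 620 nm.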

[11] = qHTS assay to identify small molecule agonists of the hypoxia (HIF-1) signaling pathway (AID 1224846; active means well fitted activation curve with a large enough effect in the signal ratio in the repeat runs, not every such curve was filed as active; the % refers to the signal ratio)
In short: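 HRE-bla ME-180 beta-lactamase reporter cells in medium with 0.5% dialyzed FBS, pre-incubated 5 h then exposed to compounds 17 h at 37C, 5% CO2; reporter induction read with CCF4-AM FRET substrate.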

[12] = qHTS assay to identify small molecule agonists of H2AX - cell viability counter screen (AID 1224847; calls by dose curve; further: top concentration of the series differs between compounds; nearly all actives have a fitted effect of over 30% in size)
In short: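 After overnight plating of 1000 CHO-K1 cells per well, a 15-concentration compound series was applied for 3 hr at 37C. Luminescence from CellTiter-Glo, read following 30 min at room temperature, reflected cell viability.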

[13] = qHTS assay to identify small molecule antagonists of the estrogen related receptor signaling pathway with the pleiotropic PPARgamma coactivator (PGC) from Tox21 10K library (AID 1224841; call rule not given here; further: actives are mostly falling curves and most rising ones were filed inactive; nearly all actives have a fitted effect of over 50% in size)
In short: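 PGC/ERR cell line, 2,000 cells/well, pre-incubated 6 hours at 37 C, then exposed to compounds for 18 hours at 37 C; luciferase read with One-Glo luminescence after 30 min at room temperature.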

[14] = qHTS assay to identify small molecule agonists of the estrogen related receptor signaling pathway with the pleiotropic PPARgamma coactivator (PGC) from Tox21 10K library (AID 1224842); further: nearly all actives have a fitted effect of over 15% in size
In short: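 PGC/ERR reporter cells (NTP line) were seeded 2,000 per well, rested 6 h at 37 C/5% CO2, then pin-dosed with compounds in DMSO for 18 h at 37 C; luciferase read by One-Glo luminescence after 30 min at room temperature.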

[15] = qHTS assay to identify small molecule antagonists of the estrogen related receptor (ERR) signaling pathway from Tox21 library (AID 1224848); further: nearly all actives have a fitted effect of over 50% in size; further: potency means the concentration at half of the fitted maximal effect
In short: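 Screening used an ERR reporter line supplied by NTP, exposed for 18 h at 37 C to library compounds delivered in DMSO. Signal was luciferase luminescence developed with ONE-Glo at room temperature for 30 min.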

[16] = qHTS assay to identify small molecule agonists of the estrogen related receptor (ERR) signaling pathway from Tox21 library (AID 1224849; calls by dose curve; further: nearly all actives have a fitted effect of over 15% in size); details: ERR reporter cell line, ONE-Glo luciferase, 18 h
In short: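 ERR reporter cells (NTP line) pre-incubated 6 hours at 37 C, then exposed to compounds for 18 hours at 37 C. ONE-Glo luciferase luminescence was read after 30 minutes at room temperature.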

[17] = qHTS RealTime-Glo MT Cell Viability Assay in HepG2 cells - 24 hour (AID 1224867); further: nearly all actives have a fitted effect of over 50% in size
In short: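 HepG2 suspension premixed with RealTime-Glo reagents is plated at 600 cells per well and left 5 h at 37 C/5% CO2. Compounds in DMSO then go in, and bioluminescence reflecting viable cell number is recorded over 40 h.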

[18] = qHTS RealTime-Glo MT Cell Viability Assay in HEK293 cells - 32 hour (AID 1224868)
In short: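 Reads taken at 0, 8, 16, 24, 32 and 40 h from the same wells. HEK293 cells (600/well) carried RealTime-Glo reagents from seeding, with compound added after a 5 h settle at 37 C.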

[19] = qHTS assay to identify small molecule agonists of the estrogen related receptor signaling pathway with the pleiotropic PPARgamma coactivator (PGC) (AID 1224823)
In short: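 Steps: plate PGC/ERR cells at 2,000 cells/well; incubate 6 h, 37 C/5% CO2; pin-transfer compounds (DMSO); incubate 18 h, 37 C; add One-Glo; 30 min RT; read luminescence.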

[20] = A CellTox Green Cytotoxicity Assay to monitor cytotoxicity in HEK293 cells - 0 hour (AID 1224869); further: nearly all actives have a fitted effect of over 50% in size
In short: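 HEK293 cells, 600/well, were preincubated 5 hours and then exposed to compounds at 37 C for up to 40 hours. A cell-impermeant cyanine dye staining dead-cell DNA was read by fluorescence at 0, 8, 16, 24, 32 and 40 h time points.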
On the % scale 0 is the no-effect control and ±100 the full control effect.

CC(=O)Nc1ccc(C(=O)O)cc1
inactive: Potency [1] | Potency [2] | Potency [3] | Potency [4] | Potency [5] | Potency [6] | Potency [7] | Potency [8] | Potency [9] | Potency [10] | outcome [11] | Potency [12]

O=C(Cl)c1c(Cl)c(Cl)c(C(=O)Cl)c(Cl)c1Cl
inactive: Potency [1] | Potency [2] | Potency [3] | Potency [4] | Potency [5] | Potency [6] | Potency [7] | Potency [13] | Potency [14] | Potency [9] | Potency [10] | outcome [11] | Potency [12] | Potency [15] | activity change, positive = activation ([16]; at 92.4 µM (top of the series)) 2.78% and 1.3% | Potency [17] | Potency [18]

CS(=O)(=O)Nc1ccc([N+](=O)[O-])cc1Oc1ccccc1
inactive: Potency [19] | Potency [4] | Potency [5] | Potency [6] | Potency [13] | Potency [14] | Potency [8] | Potency [9] | Potency [10] | Potency [12] | activity change, positive = activation ([16]; at 42.5 µM (top of the series)) -19.6% | activity change, positive = activation ([16]; at 92.4 µM (top of the series)) -48.5% | Potency [17] | Potency [18] | Potency [20]
active: Potency [1] 30.6 µM | Potency [15] 38.6 µM

CCOC(=O)[C@H](CCc1ccccc1)N[C@@H](C)C(=O)N1Cc2ccccc2C[C@H]1C(=O)O
inactive: Potency [1] | Potency [2] | Potency [3] | Potency [4] | Potency [5] | Potency [6] | Potency [7] | Potency [13] | Potency [14] | Potency [9] | Potency [10] | outcome [11] | Potency [12] | Potency [15] | activity change, positive = activation ([16]; at 42.5 µM (top of the series)) -3.47% | activity change, positive = activation ([16]; at 92.4 µM (top of the series)) -6.49% | Potency [17] | Potency [18] | Potency [20]

CCCCC(CC)C(=O)OCCOCCOCCOC(=O)C(CC)CCCC (centres undefined)
inactive: Potency [1] | Potency [2] | Potency [3] | Potency [4] | Potency [5] | Potency [6] | Potency [7] | Potency [13] | Potency [14] | Potency [9] | Potency [10] | outcome [11] | Potency [12] | Potency [15] | activity change, positive = activation ([16]; at 92.4 µM (top of the series)) -11.1% and 0.258% | Potency [17] | Potency [20]

CC1CC(OC(=O)c2ccccc2O)CC(C)(C)C1 (centres undefined)
48.5 µM (active) and inactive: Potency [9]
inactive: Potency [1] | Potency [2] | Potency [3] | Potency [4] | Potency [5] | Potency [6] | Potency [7] | Potency [8] | Potency [10] | Potency [12] | Potency [17] | Potency [18] | Potency [20]

CCc1ccccc1O
inactive: Potency [1] | Potency [2] | Potency [3] | Potency [4] | Potency [5] | Potency [6] | Potency [7] | Potency [8] | Potency [9] | Potency [10] | outcome [11] | Potency [12] | Potency [20]
